Screening data: PubChem, National Center for Advancing Translational Sciences (NCATS)
HP1b chromo inh: blocks HP1-beta chromodomain binding to methylated histone tails | P83916 | AlphaScreen HP1-beta / biotin-H3K9me3 peptide binding | Potency, µM (top dose mostly 114 µM), inactives show top-dose activity change, negative = inhibition, hits mostly inhibitors | 390,000 compounds, 0.56% hits | AID 540317; note: nearly all actives have a fitted effect of over 70% in size
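Compound inhibition of the preformed complex between 50 nM HP1-beta and 50 nM biotinylated H3K9me3 peptide was read by AlphaScreen. Buffer was PBS pH 7.4 with 0.01% Tween-20. Incubations ran 30 min at room temperature, with 10 ug/mL donor/acceptor beads.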
G9a inh: blocks human histone lysine methyltransferase G9a. G9a H3K9 monomethylation, AlphaScreen, 2 h. 350,000 compounds, 8.8% hits. Potency, µM (top dose mostly 102 µM), inactives show at the top dose activity, negative = inhibition, actives largely listed as inhibitors. Q96KQ7; note: % is set by controls: 0 for no effect and ±100 for the full control effect; nearly all actives have a fitted effect of over 75% in size
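Compounds were preincubated with 20 nM G9a for 15 min, after which biotinylated H3K9 peptide (500 nM) and SAM (20 uM) started a 2 h room-temperature reaction. Monomethylated product was quantified by antibody-based AlphaScreen chemiluminescence.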
BAZ2B inh: inhibitors of human BAZ2B bromodomain; AlphaScreen BAZ2B-H3K14Ac peptide displacement; 360,000 compounds, 4.4% hits; Potency, µM (highest dose often 114 µM), inactives show top-dose activity change, negative = inhibition, hits mostly inhibitors; AID 504333; note: % is set by controls: 0 for no effect and ±100 for the full control effect; nearly all actives have a fitted effect of over 60% in size
Target sequence (Q9UIF8 whole entry, looked up): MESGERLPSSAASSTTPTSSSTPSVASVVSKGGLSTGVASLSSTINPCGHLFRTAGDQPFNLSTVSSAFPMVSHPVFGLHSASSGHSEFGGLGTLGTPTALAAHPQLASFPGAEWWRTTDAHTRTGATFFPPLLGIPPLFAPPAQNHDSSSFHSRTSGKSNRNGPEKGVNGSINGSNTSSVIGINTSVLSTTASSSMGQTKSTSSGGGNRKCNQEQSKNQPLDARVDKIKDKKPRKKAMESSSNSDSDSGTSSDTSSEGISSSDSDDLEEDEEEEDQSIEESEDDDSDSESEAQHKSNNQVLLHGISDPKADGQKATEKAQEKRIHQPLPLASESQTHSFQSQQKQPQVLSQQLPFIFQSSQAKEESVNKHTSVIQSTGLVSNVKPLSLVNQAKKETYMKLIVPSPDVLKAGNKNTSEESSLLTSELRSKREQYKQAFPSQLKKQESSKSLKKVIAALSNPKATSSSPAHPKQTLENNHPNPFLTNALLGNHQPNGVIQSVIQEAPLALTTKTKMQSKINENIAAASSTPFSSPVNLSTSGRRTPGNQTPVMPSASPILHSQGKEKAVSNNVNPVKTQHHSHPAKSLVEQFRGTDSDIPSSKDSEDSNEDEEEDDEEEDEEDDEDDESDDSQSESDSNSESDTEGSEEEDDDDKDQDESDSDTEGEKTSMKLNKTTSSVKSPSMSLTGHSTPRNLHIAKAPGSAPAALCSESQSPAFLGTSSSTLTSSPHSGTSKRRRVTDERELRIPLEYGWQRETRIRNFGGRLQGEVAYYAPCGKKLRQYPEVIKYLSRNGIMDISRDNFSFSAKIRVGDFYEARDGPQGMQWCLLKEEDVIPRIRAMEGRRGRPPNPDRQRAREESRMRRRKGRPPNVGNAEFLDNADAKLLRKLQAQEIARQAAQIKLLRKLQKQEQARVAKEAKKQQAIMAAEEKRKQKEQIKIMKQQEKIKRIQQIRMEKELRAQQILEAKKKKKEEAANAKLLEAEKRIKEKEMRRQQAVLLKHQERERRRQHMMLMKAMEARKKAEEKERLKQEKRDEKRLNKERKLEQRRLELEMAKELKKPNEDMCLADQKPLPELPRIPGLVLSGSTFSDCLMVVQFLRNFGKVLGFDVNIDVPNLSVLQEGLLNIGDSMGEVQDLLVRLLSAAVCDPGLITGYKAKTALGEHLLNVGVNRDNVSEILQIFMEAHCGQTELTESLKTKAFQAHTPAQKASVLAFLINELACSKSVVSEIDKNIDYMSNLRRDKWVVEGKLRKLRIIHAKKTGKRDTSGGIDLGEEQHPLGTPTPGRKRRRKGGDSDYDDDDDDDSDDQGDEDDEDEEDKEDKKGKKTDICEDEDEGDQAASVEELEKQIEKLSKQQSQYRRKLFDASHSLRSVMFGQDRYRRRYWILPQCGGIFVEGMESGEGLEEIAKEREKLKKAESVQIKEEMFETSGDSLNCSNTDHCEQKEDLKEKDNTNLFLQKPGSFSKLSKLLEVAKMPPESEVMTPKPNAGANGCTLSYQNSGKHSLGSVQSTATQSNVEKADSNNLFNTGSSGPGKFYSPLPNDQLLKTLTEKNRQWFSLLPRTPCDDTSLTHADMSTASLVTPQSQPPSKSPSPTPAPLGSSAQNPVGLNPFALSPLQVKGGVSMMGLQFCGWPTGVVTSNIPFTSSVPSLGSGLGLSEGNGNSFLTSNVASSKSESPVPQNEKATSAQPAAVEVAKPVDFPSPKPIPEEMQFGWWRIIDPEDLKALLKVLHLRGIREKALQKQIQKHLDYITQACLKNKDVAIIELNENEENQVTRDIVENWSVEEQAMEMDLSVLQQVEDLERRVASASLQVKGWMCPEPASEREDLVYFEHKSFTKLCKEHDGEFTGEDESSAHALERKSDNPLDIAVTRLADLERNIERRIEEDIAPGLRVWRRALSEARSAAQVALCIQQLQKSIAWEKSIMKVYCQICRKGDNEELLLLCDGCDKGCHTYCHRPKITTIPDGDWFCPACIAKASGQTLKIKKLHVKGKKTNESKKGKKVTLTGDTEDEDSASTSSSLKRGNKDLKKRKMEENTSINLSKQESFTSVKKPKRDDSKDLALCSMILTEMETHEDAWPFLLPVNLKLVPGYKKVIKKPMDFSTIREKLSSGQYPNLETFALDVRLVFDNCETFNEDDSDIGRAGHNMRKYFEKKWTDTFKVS
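AlphaScreen displacement of biotin-H3(5-23)K14Ac peptide (50 nM final) from BAZ2B (50 nM final) in PBS pH 7.4, 0.01% Tween-20; complex preformed 30 min RT, then compounds (top 110 uM) 30 min RT, beads 20 min dark.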
JMJD2A Tudor: inhibitors of human JMJD2A Tudor domain; O75164; AlphaScreen JMJD2A-Tudor / H3K4me3 peptide binding; Potency, µM (doses to about 114 µM), for inactives: top-dose activity change, negative = inhibition, usual class: inhibitors; 390,000 compounds, 4.4% hits; note: % is set by controls: 0 for no effect and ±100 for the full control effect; nearly all actives have a fitted effect of over 50% in size
Sfp inh: blocks B. subtilis Sfp PPTase activity; Biochemical Sfp PPTase activity, qHTS; Potency, µM, for inactives: largest response in the series, negative = inhibition, actives largely listed as inhibitors; 310,000 compounds, 3.5% hits; AID 1490;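 note: the enzyme is Sfp with the accession as filed and its product quenches rhodamine fluorescence; 0% = enzyme reaction without inhibitor and -100% = no enzyme wells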
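After 15 min at room temperature with compound, 15 nM Sfp received 5 uM rhodamine-CoA plus 12.5 uM BHQ-2-ybbR (50 mM Hepes pH 7.6, 10 mM MgCl2). Rate came from the fluorescence difference over 30 min, ex 525/em 598 nm.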
Numbers without * were called inactive; ? = inconclusive; . = no result given; [ ] = remark or other dose. A selection: hits, their analogues and other compounds. The true share with any hit is near 12%. Calls come from the whole dose curve; as a rule, active = well fitted curve in the direction sought with a large enough effect; inconclusive = small, poorly fitted or top-dose-only effect, or another doubt; inactive = no such curve, though single readings can be large; an effect the other way counts as inactive or inconclusive. Potency is the fitted concentration of half-maximal effect.

SMILES	HP1b chromo inh	G9a inh	BAZ2B inh	JMJD2A Tudor	Sfp inh
Cc1ccc(N=Nc2c(N)nn3c(N)c(C#N)c(C)nc23)cc1	65.8%	-39.0%	-38.6%	56.2µM*	-4.8%
O=C(CSc1ccccc1)NNC(=O)c1ccccc1O	41.6%	69.1%	-0.9%	-4.1%	-2.6%
Cc1ccc(C(=O)CSc2nc3ccccc3c(=O)[nH]2)cc1	27.9%	44.7µM*	10.2%	6.3%	-1.9%
CC(C)C(OC(=O)c1nsc(Cl)c1Cl)C(=O)NC(C)(C)C (centres undefined)	29.4%	-33.5%	-1.0%	-12.8%	12.5%
COc1ccc(/C=C/c2nc(S(=O)(=O)c3ccccc3)c(NCCCN(C)C)o2)cc1OC	63.4%	79.4µM*	-6.4%	-8.2%	1.8%
COc1cc(C2C(C#N)=C(N)Oc3c2oc(CO)cc3=O)ccc1OC(C)C (centres undefined)	12.6%	?	-5.0%	15.8µM*	-28.7%
COc1cccc(-c2nnc(-c3ccco3)o2)c1	-1.5%	-8.3%	5.1%	50.1µM*	5.7%
CCN(CC)c1ccc(CNc2ccc3c(c2)ncn3CC)cc1	35.5µM*	22.4µM*	15.8µM*	20µM*	-18.5%
C/C(CC(=O)Nc1ccc(N(C)C)cc1)=N\NC(=O)c1ccc([N+](=O)[O-])cc1Cl	?	44.7µM*	?	?	-13.8%
CCCCN(C)C(=O)C1CCN(Cc2cccnc2)CC1	?	14.1µM*	79.4µM*	28.2µM*	-17.4%
COc1ccccc1N1CCN(/N=C/c2ccc(O)c(O)c2)CC1	28.2µM*	-119.9%[12.7 µM]	50.1µM*	22.4µM*	22.4µM*
CCOc1ccc(NC(=O)c2cccc(OC(=S)N3CCOCC3)c2)cc1	40.9%	.	7.2%	-2.3%[11.4 µM]	5.5%
CCOc1cc(-c2cc(N)n[nH]2)cc(OCC)c1OCC	41.9%	-5.4%[59 µM]	-3.0%	-0.7%	15.9%
COc1cc(C2c3sc(=O)[nH]c3SC3C(=O)N(c4ccc(Br)cc4)C(=O)C32)ccc1O (centres undefined)	-9.7%	?	?	?	-28.2%
Cc1cccc(OCCCN2CCOCC2)c1C	?	.	?	25.1µM*	-9.9%
c1ccc(Cc2nn3c(Cn4nnc5ccccc54)nnc3s2)cc1	-40.7%	8.91µM*	-0.7%	-28.9%	35.5µM*
COc1ccc(C)cc1NC(=O)CN1CCN(S(=O)(=O)c2ccc(F)cc2)CC1	50.4%	?	-3.2%	-17.1%[11.4 µM]	-4.8%
COc1cccc(C(=O)NC(=S)NCc2ccco2)c1	12.8%	?	-35.3%	-13.1%[57.1 µM]	-16.4%
CC(C)(C)NC(=O)NC(=O)Cn1ccsc1=N	40.8%	-4.6%[59 µM]	-1.1%	-5.6%	6.2%
COc1ccc(CNC2CCCc3ccccc32)cc1OC (centres undefined)	-5.9%	?	70.8µM*	11.2µM*	-5.7%
O=C(NCc1n[nH]c(=S)n1-c1ccc([N+](=O)[O-])cc1)c1ccc(S(=O)(=O)N2CCOCC2)cc1	21.6%	7.08µM*	-7.4%	56.2µM*	-1.1%
COc1cc(/C=N/NC(=O)c2cc(C3CC3)[nH]n2)cc(OC)c1OC	29.2%	11.1%	-14.1%[57.1 µM]	-25.0%	9.2%
CCCNc1ncccc1C(N)=O	10.8%	-7.7%	6.9%	-1.9%	15.2%
O=C(N/N=C(\Cc1ncc[nH]1)c1ccccc1)c1ccncc1	47.0%	-23.3%	8.91µM*	39.8µM*	-11.6%
CCn1c(C)cc(/C=C2/NC(=O)N(c3ccccc3)C2=O)c1C	-8.6%	.	?	?	-6.6%
